FLuc counter: counter-screen for miR-21 project: firefly luciferase inhibitors or activators; Potency, µM (top dose mostly 57.5 µM), without a hit: at the top dose activity change, negative = inhibition, most hits filed as inhibitors; purified FLuc, Km substrates, luminescence inhibition; AID 588342; 360,000 compounds, 6.9% hits;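 note: plate controls were vehicle for no effect and reference inhibitor for full effect; nearly all actives have a fitted effect of over 55% in size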
Target sequence (P08659 whole entry, looked up): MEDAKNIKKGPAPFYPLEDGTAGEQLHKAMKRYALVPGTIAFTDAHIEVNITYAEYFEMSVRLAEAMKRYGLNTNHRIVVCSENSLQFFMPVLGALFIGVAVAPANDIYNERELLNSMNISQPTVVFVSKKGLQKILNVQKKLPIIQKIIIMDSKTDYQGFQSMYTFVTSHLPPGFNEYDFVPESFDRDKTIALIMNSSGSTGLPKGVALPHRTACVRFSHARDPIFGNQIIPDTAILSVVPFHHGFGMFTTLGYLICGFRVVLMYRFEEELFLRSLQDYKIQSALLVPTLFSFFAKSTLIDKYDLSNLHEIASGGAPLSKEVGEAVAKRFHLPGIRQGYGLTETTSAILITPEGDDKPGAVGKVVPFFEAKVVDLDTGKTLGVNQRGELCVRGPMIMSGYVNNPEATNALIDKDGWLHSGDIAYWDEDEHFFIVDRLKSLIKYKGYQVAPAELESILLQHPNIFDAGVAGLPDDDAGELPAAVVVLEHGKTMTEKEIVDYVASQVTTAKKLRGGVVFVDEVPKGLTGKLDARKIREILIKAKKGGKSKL
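Purified P. pyralis luciferase, 10 nM final, with Km-level 10 uM D-luciferin and 10 uM ATP in 50 mM Tris acetate pH 7.5, 10 mM Mg acetate, 0.01% Tween-20, 0.05% BSA; 6-point qHTS titration about 60 µM downward; luminescence read.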
SMN2 splice up: SMN2 splice variant enhancement. HEK293 SMN2-luciferase splicing reporter, luminescence, 30-36 h. Potency, µM (doses to about 46.1 µM), inactives show at the highest dose activity change, positive = activation, actives largely listed as activators. 210,000 compounds, 2.8% hits; note: % of control where 0% means no effect; nearly all actives have a fitted effect of over 55% in size
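HEK293 cells carry an SMN2 […]–luciferase reporter in which exon 7 inclusion puts luciferase in frame. Cells were plated 10-12 h before compound addition, then incubated 30-36 h at 37C. ONE-Glo luminescence was read; sodium butyrate at 4.5 mM final served as control.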
ELG1 genotoxic: induces genotoxicity in HEK293T cells with luciferase-tagged ELG1. AID 504466. Potency, µM (series often up to 46 µM), without a hit: at the top dose activity change, positive = activation, actives largely listed as activators. HEK293T ELG1-luciferase reporter, luminescence, 16 h. 330,000 compounds, 1.3% hits; note: % of control where 0% means no effect; nearly all actives have a fitted effect of over 60% in size
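ELG1-luciferase HEK293T cells, 2,000/well; compound pinned in; 16 hr, 37 °C, 5% CO2; ONE-Glo, 30 min RT; luminescence on CCD imager.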
Rab9 promoter act: activates the Rab9 promoter. Huh7 Rab9 promoter-luciferase reporter, luminescence, 24 h. Potency, µM (titrated, usually from 9.22 µM), without a hit: top-dose activation, negative = inhibition, most hits filed as activators. 320,000 compounds, 2.8% hits; note: % of control where 0% means no effect; nearly all actives have a fitted effect of over 60% in size
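Measured in stably transfected Huh7 cells bearing a Rab9 promoter–luciferase construct: 24 h compound treatment at 37 °C, followed by luminescence detection.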
NPC1 prom act: NPC1 promoter activation; Huh7 NPC1 promoter luciferase reporter, 24 h; Potency, µM (doses to about 9.22 µM), inactives show at the highest dose activation, most hits filed as activators; 320,000 compounds, 2.4% hits; note: % of control where 0% means no effect; nearly all actives have a fitted effect of over 60% in size
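Readout is luciferase luminescence, reflecting NPC1 promoter activation in stably transfected Huh7 cells after 24 h compound exposure at 37 °C in reduced-serum medium with 10% FBS.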
Numbers without * were called inactive; [ ] = remark or other dose. The list is not random: actives were taken first. Their share in the collection is about 7.4%. Calls come from the whole dose curve; as a rule, active = well fitted curve in the direction sought with a large enough effect; inconclusive = small, poorly fitted or top-dose-only effect, or another doubt; inactive = no such curve, though single readings can be large; an effect the other way counts as inactive or inconclusive. Potency is the fitted concentration of half-maximal effect.

What do the screens show for `Cn1c(CN2CCOCC2)nnc1SCC(=O)Nc1ccc2c(c1)OCCO2`?
FLuc counter: 1.3%; SMN2 splice up: 8.91µM*; ELG1 genotoxic: 6.7%; Rab9 promoter act: -2.7%; NPC1 prom act: 15.9%

Results for Oc1c(CN2CCOCC2)cc(COCc2ccccc2)c2cccnc12 ?
FLuc counter: 1.1%; SMN2 splice up: -105.3%; ELG1 genotoxic: 18.4µM*; Rab9 promoter act: -25.3%; NPC1 prom act: -17.5%

What do the screens show for `Cc1cccc(NC(=O)c2ccccc2-c2ccccc2)c1`?
FLuc counter: 1.2%; SMN2 splice up: -4.0%; ELG1 genotoxic: -1.6%; Rab9 promoter act: -7.7%; NPC1 prom act: -6.6%

How did COc1ccccc1NC(=O)Nc1ccc(C(N)=O)cc1 do in these assays?
FLuc counter: inconclusive; SMN2 splice up: inconclusive; ELG1 genotoxic: 14.2%; Rab9 promoter act: inconclusive; NPC1 prom act: 18.2%

How did CCOC(=O)c1ccc(-c2ccc(/C=N/NC(=O)CN(c3ccccc3Br)S(C)(=O)=O)o2)cc1 do in these assays?
FLuc counter: -16.9%; SMN2 splice up: 11.2µM*; ELG1 genotoxic: -16.4%; Rab9 promoter act: inconclusive; NPC1 prom act: inconclusive

What do the screens show for `CCCc1ccc(S(=O)(=O)N2CCC(c3nnnn3-c3ccc(OC)cc3)CC2)cc1`?
FLuc counter: -4.8%; SMN2 splice up: -6.5%

What do the screens show for `Cc1cccc(C)c1OCC(=O)NCc1nnc(SCC(=O)NC2CCCCC2C)n1C` (stereo not given)?
FLuc counter: 10.5%; SMN2 splice up: 22.4µM*; ELG1 genotoxic: 1.9%; Rab9 promoter act: 1.2%; NPC1 prom act: -1.3%

How did COC(=O)c1ccc(CSc2nc3c([nH]c4ccccc43)c(=O)n2-c2ccc(Cl)cc2)o1 do in these assays?
FLuc counter: 0.2%

What do the screens show for `CN(c1ccccc1)S(=O)(=O)c1cccc2ccccc12`?
FLuc counter: -9.8%; ELG1 genotoxic: -6.2%; Rab9 promoter act: 0.2%; NPC1 prom act: -1.1%

How did COc1ccc(CNC(=O)c2cc(-c3cccs3)on2)cc1 do in these assays?
FLuc counter: -17.5%; SMN2 splice up: -35.3%; ELG1 genotoxic: 2.4%; Rab9 promoter act: 5.9%; NPC1 prom act: 8.7%

How did Cc1ccc(/C=C2\SC(=S)N(CCC(=O)NCCCN3CCOCC3)C2=O)cc1 do in these assays?
FLuc counter: inconclusive; ELG1 genotoxic: -8.0%; Rab9 promoter act: -2.5%; NPC1 prom act: -1.7%

Results for COc1cccc(C2Nc3ccccc3C(=O)N2c2ccc(F)cc2)c1O (stereo not given) ?
FLuc counter: -10.3%; ELG1 genotoxic: inconclusive; Rab9 promoter act: inconclusive; NPC1 prom act: inconclusive

Results for Cc1occc1C(=O)Nc1ccc2c(c1)OCO2 ?
FLuc counter: 23.9µM*; SMN2 splice up: 12.6µM*; ELG1 genotoxic: 20.6µM*; Rab9 promoter act: 2.82µM*; NPC1 prom act: 3.55µM*

What do the screens show for `O=C(Nc1nc2ccccc2[nH]1)c1ccc(F)c(S(=O)(=O)N2CCOCC2)c1`?
FLuc counter: 16.9µM*; SMN2 splice up: inconclusive; ELG1 genotoxic: 13.7%; Rab9 promoter act: inconclusive; NPC1 prom act: inconclusive

How did CCC(C)NC(=O)C1CCC(CNS(=O)(=O)c2cccc3nsnc23)CC1 (stereo not given) do in these assays?
FLuc counter: 1.5%; SMN2 splice up: 0.4%; ELG1 genotoxic: -1.6%; Rab9 promoter act: -1.3%; NPC1 prom act: -2.3%

Results for CCOC(=O)c1ccc(CSc2nnc(N)s2)cc1 ?
FLuc counter: 16.9µM*; SMN2 splice up: inconclusive; ELG1 genotoxic: 23.1µM*; Rab9 promoter act: inconclusive; NPC1 prom act: inconclusive

Results for Cc1cc(N2CCN(C(=O)c3ccco3)CC2)c2ccccc2n1 ?
FLuc counter: 4.9%; ELG1 genotoxic: -1.9%; Rab9 promoter act: -2.6%; NPC1 prom act: -2.7%

Results for CCOc1ccc2nc(N3CCCC(C(=O)NCCc4ccc(OC)cc4OC)C3)sc2c1 (stereo not given) ?
FLuc counter: inconclusive; SMN2 splice up: 14.1µM*

How did Cc1csc2c(N3CCN(C(=O)NC(C)(C)C)CC3)ncnc12 do in these assays?
FLuc counter: -1.5%; ELG1 genotoxic: -8.8%; Rab9 promoter act: -8.4%; NPC1 prom act: -4.0%

How did COC(=O)c1cccc(NC(=O)CCN2C(=O)C3CC=CCC3C2=O)c1 (stereo not given) do in these assays?
FLuc counter: -10.2%; ELG1 genotoxic: 0.1%; Rab9 promoter act: -2.0%; NPC1 prom act: -0.3%

Results for CCOc1ccccc1NC(=S)Nc1ncccc1C ?
FLuc counter: inconclusive; ELG1 genotoxic: -1.3%; Rab9 promoter act: -0.2%; NPC1 prom act: -1.1%

Results for COc1ccc(/C=C/C(=O)NC(=S)N2CCN(C)CC2)cc1 ?
FLuc counter: inconclusive; SMN2 splice up: 1.6%; ELG1 genotoxic: 12.1%; Rab9 promoter act: -0.6%; NPC1 prom act: -1.8%

How did O=C(NC1CCS(=O)(=O)C1)c1ccc2c(c1)OCO2 (stereo not given) do in these assays?
FLuc counter: -2.0%; ELG1 genotoxic: 1.7%; Rab9 promoter act: 1.9%; NPC1 prom act: 3.0%

Results for COC(=O)Nc1nnc(-c2ccc(OC)cc2)s1 ?
FLuc counter: 8.49µM*; ELG1 genotoxic: 16.4µM*; Rab9 promoter act: 2.82µM*; NPC1 prom act: 2.51µM*

Results for Cc1ccc(C2NC(=O)c3c(sc4c3CCN(C)C4)N2)s1 (stereo not given) ?
FLuc counter: 12µM*; SMN2 splice up: -15.1%; ELG1 genotoxic: 3.2%; Rab9 promoter act: inconclusive; NPC1 prom act: inconclusive

What do the screens show for `CCOc1cccc(C(=O)N(Cc2cccc(F)c2)C2CCS(=O)(=O)C2)c1` (stereo not given)?
FLuc counter: 2.5%; ELG1 genotoxic: -2.1%; Rab9 promoter act: -1.6%; NPC1 prom act: -4.6%

Results for CCN(CC)c1ccc(N=C2C(=O)Nc3ccccc32)cc1 ?
FLuc counter: 6.75µM*; ELG1 genotoxic: -8.7%; Rab9 promoter act: 5.8%; NPC1 prom act: 1.3%

What do the screens show for `CCOc1ccc2nc(NC(=O)Cn3c(C)csc3=O)sc2c1`?
FLuc counter: 4.78µM*; ELG1 genotoxic: 11.7%; Rab9 promoter act: 6.7%; NPC1 prom act: 14.1%

Results for COC1=C/C(=C/c2c(O)c(C#N)c3ccccn23)C=CC1=O ?
FLuc counter: 15.1µM*; ELG1 genotoxic: 14.7%; Rab9 promoter act: -0.4%; NPC1 prom act: -1.9%

What do the screens show for `Cc1cccc(/C(N)=N/OC(=O)c2ccco2)c1`?
FLuc counter: 1.9µM*; SMN2 splice up: 15.8µM*; ELG1 genotoxic: 2.31µM*; Rab9 promoter act: inconclusive; NPC1 prom act: inconclusive

Results for C=CCN1C(=O)/C(=C/c2ccsc2)SC1=S ?
FLuc counter: 6.7%; SMN2 splice up: -66.6%; ELG1 genotoxic: 1.4%; Rab9 promoter act: 1.7%; NPC1 prom act: -1.9%

How did O=C1OCCC1Sc1nnc(-c2ccc(Cl)cc2Cl)o1 (stereo not given) do in these assays?
FLuc counter: 1.35µM*; ELG1 genotoxic: -5.0%; Rab9 promoter act: -3.6%; NPC1 prom act: -0.1%

What do the screens show for `Cc1ccc(-n2nc(-c3ccc(N)cc3)cc2N)cc1`?
FLuc counter: 19µM*; SMN2 splice up: 11.2µM*; ELG1 genotoxic: inconclusive; Rab9 promoter act: inconclusive; NPC1 prom act: inconclusive

Screening data from PubChem.
